A short description of test [1]: qHTS to identify inhibitors of the type 1 interferon - major histocompatibility complex class I in skeletal muscle: primary screen against the NCATS Pharmaceutical Collection (AID 1347407).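 Further: luminescence of HiBiT knocked into endogenous HLA-B as interferon-induced MHC class I level.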 The procedure, abridged: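 Immortalized human myoblasts (C25cl48) with HiBiT knocked into endogenous HLA-B*08:01 were stimulated with 4 ng/ml IFN-beta and treated with compounds (8-point, 1:5, top 46 uM final) for 24 h at 37 C; HiBiT lytic luminescence read.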
(In general: Quantitative high-throughput screening tests each substance at several concentrations.)

Test [2] concerns the target Protein phosphatase 1D (Homo sapiens) (UniProt O15297). Put plainly: RapidFire Mass Spectrometry qHTS Assay for Modulators of WT P53-Induced Phosphatase 1 (WIP1) (AID 1347424). Further: series mostly up to about 63 µM. The procedure, abridged:
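RapidFire MS readout of dephosphorylated VEPPL-S-QETFS product, with 1 uM isotope-labelled peptide standard. Reaction: 10 nM WIP1, 2 uM phosphopeptide substrate, 5 min, room temperature, after 1 h compound preincubation; stopped with 0.5% formic acid.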

For test [3] the target is unchanged. Briefly: Rhodamine-PBP qHTS Assay for Modulators of WT P53-Induced Phosphatase 1 (WIP1) (AID 1347425). The procedure, abridged: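 The read-out is the change in Rhodamine-PBP fluorescence (f1 - f0, ex 525/em 598 nm) as Pi is released, read each minute for 11 min. Final reaction: 5 nM WIP1, 10 uM phosphopeptide VEPPL-pS-QETFS, 10 uM Rh-PBP, 50 mM Tris-HCl pH 7.5, 30 mM MgCl2. Compound was preincubated with enzyme for 1 hour at room temperature.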

Test [4] in a line: Primary qHTS for inhibitors of SARS-S pseudo-typed particle cell entry (AID 1479145; calls by dose curve; further: nearly all actives have a fitted effect of over 45% in size).
The nature of test [5]: Primary qHTS for Huh7 cytotoxicity: counterscreen for inhibitors of MERS-S pseudotyped particle cell entry (AID 1479147; calls by dose curve).
Test [6] in a line: Primary qHTS for inhibitors of MERS-S pseudo-typed particle cell entry (AID 1479149; calls by dose curve; further: nearly all actives have a fitted effect of over 60% in size).
A short description of test [7]: Primary qHTS for Vero E6 cytotoxicity: counterscreen for inhibitors of SARS-S pseudo-typed particle cell entry (AID 1479150; calls by dose curve).
A short description of test [8]: Primary qHTS for inhibitors of La Crosse Virus (LACV) - induced cell death in SH-SY5Y cells (AID 1508616).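 Further: top concentration of the series differs between compounds; higher means more rescue of cells from virus-induced death.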 The procedure, abridged: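 Cytopathicity rescue screen: compounds pinned onto SH-SY5Y cells, which are then infected with LACV (MOI 0.01) and held 6 days at 37C. Percent activity is scaled between infected DMSO control and uninfected DMSO control.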
The nature of test [9]: qHTS to identify inhibitors of the type 1 interferon - major histocompatibility complex class I in skeletal muscle: primary screen against the NCATS Mechanism Interrogation Plate v5.0 (MIPE) Libary (AID 1347411). Further: nearly all actives have a fitted effect of over 65% in size. Further: potency means the concentration at half of the fitted maximal effect. The procedure, abridged: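 HLA-B HiBit myoblasts, dexamethasone-free medium + 4 ng/ml IFN-b, 24 h compound, 11-pt 1:3 from 46 uM final. Readout: Nano-Glo HiBiT lytic luminescence after 10 min lysis, RT.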

Test [10] addresses Calcium and integrin-binding protein 1 (Homo sapiens) (UniProt Q99828). Briefly: Confirmatory qHTS for Identification of Calcium Integrin Binding Protein 1 (CIB1) Competitor (AID 1508617). Further: nearly all actives have a fitted effect of over 65% in size. Further: potency means the concentration at half of the fitted maximal effect. The gist of the method: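 Compounds at up to 114 uM final met 1 uM GST-tagged CIB1 for 15 min at room temperature (HEPES pH 7.4, 5 mM CaCl2). FITC-labelled alphaIIb peptide, 100 nM, added; polarization read after 15 min more.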

Test [11] is described as follows: Validation qHTS assay for inhibitors of Activation Induced Cytidine Deaminase (AID): UDG Counterscreen signal (AID 1347427). The procedure, abridged:
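Fluorescence at 560 nm excitation, 665 nm emission reports UDG signal after 250 mM NaOH (2x) addition and 30 min. Enzymes (AID 1 uM, UDG 2 U/mL, at 4/3x) preincubated 10 min with compound, then 4 h with 4x 250 nM DJC20/DJC23 substrate at room temperature.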

In test [12] the target is Single-stranded DNA cytosine deaminase (Homo sapiens) (UniProt Q9GZX7). Put plainly: Validation qHTS assay for inhibitors of Activation Induced Cytidine Deaminase (AID): AID signal (AID 1347429). The procedure, abridged:
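AID+UDG coupled FRET deamination; cpds up to 114 uM final; DJC20/DJC23 substrate, 4 hr RT; NaOH stop, 30 min RT; read Ex 540/Em 590.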

Test [13] is described as follows: Confirmatory qHTS for VERO E6 Cytotoxicity Assay: Counterscreen for SARS-CoV-2 CPE Assay (AID 1508605; calls by dose curve; further: series mostly up to about 20 µM; nearly all actives have a fitted effect of over 60% in size).
Test [14] is described as follows: Confirmatory qHTS for activators (rescue) of SARS-CoV-2 Cytopathic Effect (CPE) (AID 1508606; calls by dose curve; further: potency means the concentration at half of the fitted maximal effect; nearly all actives have a fitted effect of over 70% in size).

Structures are written as SMILES. Unmarked numbers belong to inactive results. Inconclusive results are not listed. Active and inactive are the calls of the source. Unless noted, the call rests on the fitted dose curve; in most records, active means well fitted curve in the direction sought with a large enough effect; inconclusive means small, poorly fitted or top-dose-only effect, or another doubt; inactive means no such curve, though single readings can be large; an effect the other way counts as inactive or inconclusive.

Sequence of Protein phosphatase 1D (Homo sapiens) (O15297 whole entry, looked up): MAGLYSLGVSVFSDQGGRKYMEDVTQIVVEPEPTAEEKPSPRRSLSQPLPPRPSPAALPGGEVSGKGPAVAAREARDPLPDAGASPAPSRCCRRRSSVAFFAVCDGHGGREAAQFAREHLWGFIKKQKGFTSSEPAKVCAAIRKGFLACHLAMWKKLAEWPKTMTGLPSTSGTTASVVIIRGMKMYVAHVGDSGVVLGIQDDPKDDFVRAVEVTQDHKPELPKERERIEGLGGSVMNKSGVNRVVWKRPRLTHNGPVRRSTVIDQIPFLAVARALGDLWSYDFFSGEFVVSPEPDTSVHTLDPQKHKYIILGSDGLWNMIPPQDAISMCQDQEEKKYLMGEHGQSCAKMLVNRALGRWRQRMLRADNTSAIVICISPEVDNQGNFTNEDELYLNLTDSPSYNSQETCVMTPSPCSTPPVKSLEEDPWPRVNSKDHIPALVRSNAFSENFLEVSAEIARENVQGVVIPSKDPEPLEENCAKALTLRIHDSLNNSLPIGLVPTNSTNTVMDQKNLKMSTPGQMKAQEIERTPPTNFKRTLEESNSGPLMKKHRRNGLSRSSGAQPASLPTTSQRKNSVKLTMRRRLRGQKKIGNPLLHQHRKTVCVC
Sequence of Calcium and integrin-binding protein 1 (Homo sapiens) (Q99828 whole entry, looked up): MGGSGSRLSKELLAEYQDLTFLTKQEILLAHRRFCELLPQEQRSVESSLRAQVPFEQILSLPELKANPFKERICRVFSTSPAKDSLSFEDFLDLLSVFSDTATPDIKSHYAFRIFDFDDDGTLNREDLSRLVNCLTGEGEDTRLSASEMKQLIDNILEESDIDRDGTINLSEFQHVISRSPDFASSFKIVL
Sequence of Single-stranded DNA cytosine deaminase (Homo sapiens) (Q9GZX7 whole entry, looked up): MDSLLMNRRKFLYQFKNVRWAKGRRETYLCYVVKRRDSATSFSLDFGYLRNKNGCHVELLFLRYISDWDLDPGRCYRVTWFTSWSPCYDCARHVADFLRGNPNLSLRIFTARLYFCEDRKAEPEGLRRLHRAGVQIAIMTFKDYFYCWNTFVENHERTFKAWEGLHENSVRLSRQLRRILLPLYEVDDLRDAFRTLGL

Turning to `O=[N+]([O-])/N=C1\NCCN1Cc1ccc(Cl)nc1`, the call in test [1], in test [3] and in test [8] was inactive. The Potency entry in [2], in test [4], in [5], in test [6] and in [7] was “inactive” throughout.

For `ClC1=C(Cl)[C@]2(Cl)[C@@H]3[C@@H]4C[C@@H]([C@H]5O[C@@H]45)[C@@H]3[C@@]1(Cl)C2(Cl)Cl`, the outcome in test [1], in [3] and in test [8] was inactive.

Consider `CC1(C)CC/C(=C/c2ccc(Cl)cc2)C1(O)Cn1cncn1` (stereo unspecified), for which the compound was called inactive in test [1], in test [3] and in test [8]. Moreover, in test [2], the Potency entry is “inactive”.

In the case of `O=C(N[C@@H](COc1ccc2[nH]c(=O)[nH]c2c1)c1ccccc1)c1cccn(Cc2ccc(F)c(F)c2)c1=O`, in test [9], the Potency result is “inactive”.

`CCC(=O)O[C@@H]1C=C2CCC3C(CCC4(C)C3CC[C@@H]4OC(=O)CC)C2CC1` (stereo partly specified): the outcome in test [1], in test [3] and in test [8] was inactive. Further, the Potency entry in [2], in [4], in [5], in test [6] and in test [7] was “inactive” each time.

Turning to `c1cc2ccc3cccc4ccc(c1)c2c34`, the outcome in [1], in [3] and in [8] was inactive. Besides, the Potency result in test [2] is “inactive”.

Consider `O=C1C(I)=CC(=C(c2cc(I)c(O)c(I)c2)c2ccccc2C(=O)O)C=C1I`, for which the compound was called inactive in test [1] and in test [8].

`CCOCCOC(C)=O`: the call in test [1], in test [3] and in [8] was inactive. Further, in test [2], the Potency entry is “inactive”.

For the compound `CC(C)[C@]12O[C@H]1[C@@H]1O[C@]13[C@]1(O[C@H]1C[C@H]1C4=C(CC[C@@]13C)C(=O)OC4)[C@@H]2O`, the Potency in test [9] is 82.9 nM (active).

Turning to `CCCCCCCCc1ccc(O)cc1`, the outcome in test [1] and in test [8] was inactive. The Potency entry in test [2] was “inactive”.

For `CC(O)CN1CCN(CC(=O)[O-])CCN(CC(=O)[O-])CCN(CC(=O)[O-])CC1.[Gd+3]` (stereo unspecified), the compound was classed as inactive in test [1], in [3] and in [8]. Also, the Potency entry in test [2] was “inactive”.

As to `CC[N+]1(CCOC(=O)C(O)(c2ccccc2)c2ccccc2)CCCCC1`, the result in test [1], in test [3] and in test [8] was inactive. The Potency result in test [2], in test [4], in test [5], in test [6] and in [7] was “inactive” throughout.

Turning to `Nc1c(Cl)c(Cl)c(Cl)c(Cl)c1Cl`, the result in [1], in test [3] and in test [8] was inactive. For the same compound, the Potency result in [2] was “inactive”.

On to `O=C(O)COc1nc(Cl)c(Cl)cc1Cl`, for which the compound was classed as inactive in [1], in [3] and in test [8]. Besides, the Potency result in test [2] was “inactive”.

For `O=S(=O)(c1ccc(Cl)cc1)c1ccc(Cl)cc1`, the outcome in [1], in test [3] and in test [8] was inactive. Besides, in test [2], the Potency result was “inactive”.

As for `CC(C)Oc1cccc(NC(=O)c2ccccc2C(F)(F)F)c1`, the result in test [1], in test [3] and in test [8] was inactive. The Potency entry in test [2] and in test [10] was “inactive” each time.

Regarding `O=C(Nc1ccccc1-c1ccc(Cl)cc1)c1cccnc1Cl`, the call in test [1], in [3] and in test [8] was inactive. For the same compound, the Potency result in test [2] is “inactive”.

On to `COC(C)(C)CCCC(C)C/C=C/C(C)=C/C(=O)OC(C)C` (stereo unspecified), for which the compound was classed as inactive in test [1], in [3] and in test [8]. Further, the Potency entry in [2] was “inactive”.

In the case of `O=[N+]([O-])c1ccc([As](=O)(O)O)cc1`, the compound was classed as inactive in test [1], in [3] and in test [8]. For the same compound, the Potency result in test [2], in test [4], in [5] and in test [7] was “inactive” throughout.

On to `CCNC(=O)C[C@@H]1N=C(c2ccc(Cl)cc2)c2cc(OC)ccc2-n2c(C)nnc21`, for which, in test [9], the Potency result was “inactive”.

On to `C=CCC1=C(C)C(OC(=O)C2C(C=C(C)C)C2(C)C)CC1=O` (stereo unspecified), for which the call in test [1], in test [3] and in test [8] was inactive. In test [2], the Potency entry was “inactive”.

As for `CCCCOC(=O)c1ccccc1C(=O)OCc1ccccc1`, the outcome in test [1], in test [3] and in test [8] was inactive. Moreover, the Potency entry in test [2] was “inactive”.

As for `CS(=O)(=O)c1ccc(C(=O)C2C(=O)CCCC2=O)c([N+](=O)[O-])c1`, the result in [1] and in [8] was inactive.

Take `CC(C)(C)NC[C@H](O)c1ccc(O)cc1Cl`: the compound was called inactive in test [1], in test [3] and in test [8]. Further, in test [2], the Potency entry is “inactive”.

On to `CCC1(CCC(C)C)C(=O)NC(=O)NC1=O`, for which the outcome in test [1], in test [3] and in [8] was inactive. In addition, the Potency entry in [2] was “inactive”.

`CCO/N=C(\CC)C1=C(O)CC(c2c(C)cc(C)cc2C)CC1=O` (stereo unspecified): the result in test [1], in test [3] and in [8] was inactive. The Potency result in test [2] was “inactive”.

As to `CCCCC(CC)COC(=O)c1ccccc1C(=O)OCC(CC)CCCC` (stereo unspecified), the outcome in test [1], in [3] and in [8] was inactive. For the same compound, in test [2], the Potency result is “inactive”.

Turning to `Oc1ccc2c3c1O[C@H]1[C@@H](O)C=C[C@H]4[C@@H](C2)NCC[C@@]341`, the call in test [1], in test [3] and in test [8] was inactive. Also, the Potency entry in test [2] is “inactive”.

On to `Nc1ccc([N+](=O)[O-])cc1`, for which the compound was called inactive in [1], in [3] and in test [8]. In [2], the Potency entry was “inactive”.

`O=[N+]([O-])c1c2ccccc2cc2ccccc12`: the outcome in [1] and in [8] was inactive. In addition, the Potency result in test [2] is “inactive”.

Take `O=C(O)COc1ccccc1`: the compound was called inactive in test [1], in test [3] and in test [8]. Moreover, the Potency entry in test [2], in test [4], in test [5], in test [6] and in test [7] was “inactive” in each case.

For the compound `O=[N+]([O-])c1c(Cl)c(Cl)cc(Cl)c1Cl`, the result in test [1], in [3] and in [8] was inactive. Also, the Potency entry in test [2] was “inactive”.

Turning to `C/C=C(/C)C(=O)O[C@H]1C(C)=C2[C@H]([C@@H]1OC(=O)CCCCCCC)[C@@](C)(OC(C)=O)C[C@H](OC(=O)CCC)[C@@]1(O)[C@H]2OC(=O)[C@@]1(C)O`, the compound was called inactive in test [11] and in test [12].

Regarding `CN(C)[C@@H]1C(=O)C(C(N)=O)=C(O)[C@@]2(O)C(=O)C3=C(O)c4c(O)cccc4[C@@](C)(O)[C@H]3[C@H](O)[C@@H]12`, the Potency result in test [4], in test [5], in [6] and in test [7] was “inactive” in each case.

Regarding `CC1(N2CCC(n3c([C@@H]4CCCNC4)nc4ccccc43)CC2)CCCCCCC1`, in [13], the Potency result was “inactive”. For the same compound, in test [14], the Potency was 2820 nM (active).

As for `CC(C)[C@H]1C(=O)N[C@H](CO)Cc2c[nH]c3cccc(c23)N1C`, the Potency entry in [13] was “inactive”. Also, in test [14], the Potency was 1390 nM (active).

Turning to `CC1=C(O)C(=O)C=C2C1=CC=C1[C@@]2(C)CC[C@@]2(C)[C@@H]3C[C@](C)(C(=O)O)CC[C@]3(C)CC[C@]12C`, in test [10], the Potency is 22400 nM (active).

With `CC(=O)Oc1ccccc1C(=O)O`, the Potency entry in test [4], in test [5], in test [6] and in test [7] was “inactive” in each case.

Turning to `CCCCCCCCCCCCCCCC[N+](C)(C)C`, the Potency result in test [2] and in [5] was “inactive” throughout. For the same compound, the call in test [3] and in [8] was inactive. In [10], the Potency is 70800 nM (active).

As for `N[C@H]1C(O)O[C@H](CO)[C@@H](O)[C@@H]1O` (stereo partly specified), the Potency result in test [4], in [5], in test [6] and in test [7] was “inactive” throughout.

Source of the values: PubChem BioAssay (NCATS).
